Measurements reported in PubChem BioAssay (NCI).
Compounds without any hit were thinned out: in the full panel of roughly 79,000, 15% have a hit. Cut-off read from the data, not from the text of the source: active = growth inhibition above about 70%; inactive = the rest.

Columns and labels:
[1] = NCI Yeast Anticancer Drug Screen. Data for the rad50 strain (AID 155);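 note: 0% = growth of vehicle-only cultures of the same strain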; settings: S. cerevisiae rad50 strain growth inhibition; at 50.0 µM; stronger effect = higher value
How it was run: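 Growth of the mutant yeast was measured after compound exposure and referenced to vehicle-treated cultures.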

[2] = NCI Yeast Anticancer Drug Screen. Data for the mec2-1 strain (AID 157); settings: S. cerevisiae mec2-1 strain, at 50.0 µM, stronger effect = higher value
How it was run: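 Yeast mec2-1 mutant treated with compound. Readout: growth inhibition vs vehicle controls.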

[3] = NCI Yeast Anticancer Drug Screen. Data for the sgs1 mgt1 strain (AID 161);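 note: 0% = growth of cultures given vehicle only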; settings: S. cerevisiae sgs1 mgt1 strain, at 50.0 µM, stronger effect = higher value
How it was run: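 Test agents were incubated with a DNA-repair-mutant yeast strain. Growth was then read and compared against vehicle-treated controls.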

[4] = NCI Yeast Anticancer Drug Screen. Data for the cln2 rad14 strain (AID 165);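 note: 0% = growth equal to vehicle treated cultures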; settings: S. cerevisiae cln2 rad14 strain, at 50.0 µM, stronger effect = higher value
How it was run: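 cln2 rad14 yeast strain; compound exposure; growth inhibition read vs vehicle controls.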

[5] = NCI Yeast Anticancer Drug Screen. Data for the bub3 strain (AID 167); settings: S. cerevisiae bub3 mutant strain, at 50.0 µM, stronger effect = higher value
How it was run: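 Whole-cell yeast assay. The mutant strain was incubated with compounds, and growth inhibition was determined by comparison with vehicle-treated cells.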

[6] = NCI Yeast Anticancer Drug Screen. Data for the mlh1 rad18 strain (AID 175); settings: S. cerevisiae mlh1 rad18 strain growth inhibition; at 50.0 µM; stronger effect = higher value
How it was run: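 Yeast w/ defined DNA-repair lesions; compound exposure; growth vs vehicle controls → % inhibition.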

Measured: growth inhibition

Cc1cc(=O)[nH]c(N/N=C/c2ccc(O)cc2)n1
inactive: [1] -28.9% | [2] -44.5% | [3] -14.7% | [4] 2.65% | [5] -30.4% | [6] -26.8%

O=C(/C=C/c1ccc(OCc2ccccc2)c(OCc2ccccc2)c1)OCc1ccccc1
inactive: [1] -12% | [2] -9.65% | [3] -5.15% | [4] -33.9% | [5] -3.45% | [6] -34.8%

O=C(Nc1cccc2c1C(=O)c1cc(Cl)ccc1C2=O)c1ccccc1
inactive: [1] -2.7% | [2] 0.1% | [3] 4% | [4] -38.9% | [5] 5% | [6] -2.3%

CSc1ccc(NC(=O)Nc2cc(C)ccc2Cl)cc1
inactive: [1] -2.05% | [2] 23% | [3] 25.9% | [4] -4.05% | [5] 41.1% | [6] 19.6%

Cc1ccc(S(=O)(=O)Oc2c([N+](=O)[O-])cc(-c3ccccc3)cc2[N+](=O)[O-])cc1
inactive: [1] 47.8% | [2] 37.4% | [3] 63% | [4] 34.5% | [5] 0.7% | [6] 31%

Cc1cc(Cc2ccc(NC(=O)N3CC3)c(C)c2)ccc1NC(=O)N1CC1
inactive: [1] -2.95% | [2] -8.25% | [3] -6.8% | [4] 0.25% | [5] 10.8% | [6] -18.9%

Ic1ccc(Nc2ncnc3sc4c(c23)CCCC4)cc1
inactive: [1] 24.2% | [2] -14% | [3] -16.9% | [4] 15.8% | [5] 7.25% | [6] -7.65%

COc1cc(C2C(Cl)C(=O)N2n2cnc3ccccc3c2=O)ccc1O (stereo unspecified)
inactive: [1] -22.7% | [2] 3.3% | [3] -11.2% | [4] 12.8% | [5] -10.2% | [6] -11.8%

CC(=O)C1C(=O)C(=O)N(c2ccc([N+](=O)[O-])cc2Cl)C1=O (stereo unspecified)
inactive: [1] -45.9% | [2] -35.8% | [3] 2.95% | [4] 2.95% | [5] -3.55% | [6] -33.2%

COc1ccc(C2OC2C(=O)c2ccccc2)cc1 (stereo unspecified)
inactive: [1] 6.75% | [2] 0.7% | [3] 19.4% | [4] -14.2% | [5] 12.3% | [6] -1.25%

NC(=O)Oc1ccc(Cc2ccccc2)cc1
inactive: [1] -20.7% | [2] -43.2% | [3] -12.6% | [4] -8.95% | [5] -40.4% | [6] -5.05%

C#CCCOC(=O)c1ccccc1OC(C)=O
inactive: [1] -0.8% | [2] -9.55% | [3] -2.3% | [4] 11.5% | [5] 7.15% | [6] 5.15%

CC1(C)CNCC2(C)OCCCOC3(C)CNCC(C)(C)NC(=O)C(C)(CNCC(C)(C)NC3=O)OCCCOC(C)(CNCC(C)(C)NC2=O)C(=O)N1
inactive: [1] -22.6% | [2] -21.1% | [3] -24.4% | [4] 16.1% | [5] -3.05% | [6] -21.7%

CC(O)C([NH-])C(=O)O.CC([NH-])C(=O)O.[Cu+2] (stereo unspecified)
inactive: [1] 26.6% | [2] 15.7% | [3] 6.95% | [4] 12.7% | [5] 13.3% | [6] 15.4%

O=C(NCCCCCCNC(=O)Nc1cccc(C(F)(F)F)c1)Nc1cccc(C(F)(F)F)c1
inactive: [1] -9.65% | [2] -13.7% | [3] -4.05% | [4] -19.1% | [5] 2.4% | [6] 8.8%

COC(=O)C(CC(=O)Nc1ccc(Cl)c(Cl)c1)C(=O)C(=O)Nc1ccc(Cl)c(Cl)c1 (stereo unspecified)
inactive: [1] -36.2% | [2] -15.6% | [3] -34% | [4] 6.6% | [5] -3.25% | [6] -10.7%

Cc1ccc(C(=O)N(Cc2ccccc2)Cc2ccccc2)cc1N=NN(C)C
inactive: [1] -44.8% | [2] -39.5% | [3] -55.6% | [4] -8.2% | [5] -31.4% | [6] -22.2%

CNCC(C(=O)C(CNC)c1ccccc1)c1ccccc1 (stereo unspecified)
inactive: [1] -1.15% | [2] -6.45% | [3] 11.4% | [4] 7.6% | [5] 4% | [6] 21.9%

c1ccc(Cc2nnc(Cc3ccccc3)nn2)cc1
inactive: [1] 10.8% | [2] 8.35% | [3] 2.7% | [4] 7.25% | [5] 21.4% | [6] 7%

O=C1c2ccc3c([nH]c4ccccc43)c2C(=O)N1c1ccccc1
inactive: [1] 19.7% | [2] -2% | [3] 21.8% | [4] 11.9% | [5] 13.3% | [6] 7.35%

Cc1ccc(Cl)cc1NC(=O)Oc1ccccc1C(=O)OCc1ccccc1
inactive: [1] -31.9% | [2] -1.55% | [3] 18.5% | [4] -37.3% | [5] 20.2% | [6] 19.9%

O=C(O)C1C=CC2OC2C1C(=O)O (stereo unspecified)
inactive: [1] 2.9% | [2] -28.2% | [3] -5.95% | [4] -31.9% | [5] 1.1% | [6] 4.7%

Cc1nc(N)c(N2CCN(Cc3ccccc3)CC2)c(=O)[nH]1
inactive: [1] -26.4% | [2] 1.85% | [3] -33.9% | [4] 16.8% | [5] 29.6% | [6] -25.3%

CCCC(CCCC(=O)O)C(=O)O (stereo unspecified)
inactive: [1] -4% | [2] -9.8% | [3] 0.95% | [4] -8.2% | [5] 11.9% | [6] 6.1%

NC(Cc1ccccc1CP(=O)(O)O)C(=O)O (stereo unspecified)
inactive: [1] -46.8% | [2] -41.1% | [3] -16.4% | [4] -4.9% | [5] -29.9% | [6] -44.2%

N=C1C=CC2C(=Nc3ccccc3[N+]2=O)N1Cc1ccncc1 (stereo unspecified)
inactive: [1] -2.9% | [2] 1.3% | [3] -6% | [4] 1.45% | [5] 7.55% | [6] 22.8%

O=C(Oc1c(OC(=O)c2ccccc2)c2ccccc2c2ccccc12)c1ccccc1
inactive: [1] 3.2% | [2] 9.35% | [3] 7.85% | [4] -1.7% | [5] -1.25% | [6] 20.4%

Cc1cccc(C(=O)N(C)C)c1
inactive: [1] -0.7% | [2] 1.75% | [3] -6.4% | [4] -17.8% | [5] 4% | [6] 3.75%

CC(=O)OC1COC(n2c(=S)n(-c3ccccc3)c(=O)c3cc(Br)ccc32)C(OC(C)=O)C1OC(C)=O (stereo unspecified)
inactive: [1] 1.9% | [2] -5.4% | [3] 8.45% | [4] 15.8% | [5] -3.85% | [6] -11.9%

Cc1cc(C)c([N+](=O)[O-])cc1[N+](=O)[O-]
inactive: [1] 7.5% | [2] 5.5% | [3] 9.45% | [4] -1.25% | [5] -3.4% | [6] 5.15%

Cc1nn(C)c2c1C(=O)N(C)CC(=O)N2C
inactive: [1] -25.1% | [2] -38.9% | [3] -22.9% | [4] -14.2% | [5] -20.8% | [6] -8.25%

O=CNCC1(c2ccccc2)CCN(Cc2ccccc2)CC1
inactive: [1] -2.4% | [2] -23.8% | [3] 3.4% | [4] 2.05% | [5] 3.55% | [6] 8.45%

COc1cc2c(cc1OC)C1CCc3ccccc3CN1CC2 (stereo unspecified)
inactive: [1] 0.7% | [2] -25.5% | [3] -6.85% | [4] 8.95% | [5] -15.8% | [6] 3.15%

COc1ccc(-c2c(C#N)c(O)n(NS(=O)(=O)c3ccc(C)cc3)c(=O)c2C#N)cc1
inactive: [1] 12.1% | [2] 37% | [3] 33% | [4] 20.8% | [5] 28.5% | [6] 37.5%

CC1OC(C)(Cc2ccccc2)OC1C (stereo unspecified)
inactive: [1] 3.95% | [2] -13.9% | [3] -9.2% | [4] -59% | [5] -7.1% | [6] -8.95%

CCCC(=O)OCc1ccccc1
inactive: [1] 14.4% | [2] 11.9% | [3] -6.9% | [4] -15.8% | [5] -5.15% | [6] -7.85%

CC(=O)N(C(C)=O)n1c(Cc2ccc(C)cc2)nn(C(C)=O)c1=O
inactive: [1] -26.9% | [2] 15.2% | [3] -16.9% | [4] 13.3% | [5] -1.75% | [6] -27.9%

Cc1cccc(OCC(O)CN(Cc2ccsc2)c2ccccn2)c1 (stereo unspecified)
inactive: [1] 18.4% | [2] 16.4% | [3] 18.2% | [4] 37.3% | [5] 14.9% | [6] 8.2%

C/C=C(\CC)C(C#N)(CC)C(=O)OCC (stereo unspecified)
inactive: [1] 20.9% | [2] -18.4% | [3] -7.5% | [4] -6.25% | [5] -30.3% | [6] -24.8%

O=C(NCCCCCCNC(=O)c1ccccn1)c1ccccn1
inactive: [1] 0.25% | [2] -9.9% | [3] 9.05% | [4] -7.15% | [5] -14.8% | [6] -0.8%

Cc1cc(C)c(S(=O)(=O)Nc2ccccc2F)c(C)c1
inactive: [1] 40.1% | [2] 30.7% | [3] 62.9% | [4] 7.3% | [5] 29.4% | [6] 56.9%
